Some test systems named below: HCT-15 colon; HT29 colon; SNB-75 CNS; SNB-19 CNS; U251 CNS; PC-3 prostate; SK-MEL-5 melanoma; UACC-62 melanoma; LOX IMVI melanoma; SK-MEL-28 melanoma.
What all share (test): NCI-60 one-dose screen, 48 h (100 = growth as untreated, 0 = no growth, -100 = all killed)
Common to all, as to details: 10 µM

Each structure is given as a SMILES string. The panel holds about 83,000 compounds, 20% with a hit somewhere; the sample as a whole holds those more often.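 A percent growth of 40 corresponds to 60% growth inhibition; 0 means no net growth; -100 means all cells died. Active threshold: below 10.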 A number with no mark means an inactive call. Active and inactive are the calls of the source.

For `COc1ccc(-c2oncc2-c2cc(OC)c3c(c2)OCO3)cc1`, the growth with HCT-15 colon was 15.9%; with HT29 colon, 6.55% (active); in the assay on SNB-75 CNS, -9.45% (active); in the assay with SNB-19 CNS, 46.2%; in the assay with U251 CNS, 28%; with PC-3 prostate it was 40.4%. Further, the growth with SK-MEL-5 melanoma is 17.9%; with UACC-62 melanoma it was 50.7%; in the assay on LOX IMVI melanoma it was 34.2%; in the assay with SK-MEL-28 melanoma, 37%.
Take `CCOC(=O)Nc1ccc2c(c1)C(=O)N(CC)c1ccccc1O2`: the growth was 14.4% with HCT-15 colon; -3.19% (active) with HT29 colon; 27.3% in the assay on SNB-75 CNS; 31.7% with SNB-19 CNS; 18.7% with U251 CNS; 33.8% in the assay on PC-3 prostate. Further, the growth was -28% (active) with SK-MEL-5 melanoma, 21.5% in the assay with UACC-62 melanoma, 15.1% in the assay with LOX IMVI melanoma and 63.4% in the assay on SK-MEL-28 melanoma.
As for `CCCc1c(CC)c(=N)c2ccccc2n1C`, the growth in the assay on HCT-15 colon was 10.7%; with HT29 colon it was 4.71% (active); in the assay with SNB-75 CNS it was 73.4%; in the assay with SNB-19 CNS, 95.1%; in the assay on U251 CNS it was 43.2%; in the assay on PC-3 prostate it was 67.4%. Moreover, the growth with SK-MEL-5 melanoma is 19.2%; with UACC-62 melanoma, -3.76% (active); in the assay on LOX IMVI melanoma, 1.08% (active); with SK-MEL-28 melanoma it was -80.8% (active).
Turning to `COc1cccc(-c2nnc(COc3ccc(-c4nc5ccc(C)cc5[nH]4)cc3OC)o2)c1`, the growth in the assay with HCT-15 colon was 18.5%; in the assay with HT29 colon, 21.4%; with SNB-75 CNS, 56.6%; with SNB-19 CNS, 69.6%; in the assay with U251 CNS, 23%; with PC-3 prostate it was 57.7%. Also, the growth was 70.4% in the assay on SK-MEL-5 melanoma, 79.9% in the assay with UACC-62 melanoma, 78.4% with LOX IMVI melanoma and 65.2% in the assay with SK-MEL-28 melanoma.
For the compound `CCOC(=O)/C(C#N)=C(/C)C1CC1`, the growth in the assay on HCT-15 colon is 98.6%; with HT29 colon, 112%; in the assay on SNB-75 CNS, 87.7%; with SNB-19 CNS, 110%; in the assay on U251 CNS it was 100%; in the assay with PC-3 prostate, 97.3%. The growth was 99.6% with SK-MEL-5 melanoma, 107% in the assay on UACC-62 melanoma, 106% in the assay on LOX IMVI melanoma and 106% in the assay on SK-MEL-28 melanoma.
Regarding `COc1nc2c(c(=O)[nH]1)C(c1ccc(Oc3ccnc4cc(Cl)ccc34)c(OC)c1)C=C(c1cc(OC)c(OC)c(OC)c1)N2` (stereo not given), the growth was 98.8% with HCT-15 colon; 89.8% in the assay with HT29 colon; 91.9% in the assay with SNB-75 CNS; 89.1% with SNB-19 CNS; 97.4% with U251 CNS; 87.2% in the assay with PC-3 prostate. In addition, the growth in the assay on SK-MEL-5 melanoma is 95.1%; with UACC-62 melanoma, 95.9%; in the assay on LOX IMVI melanoma it was 95.5%; with SK-MEL-28 melanoma, 116%.
As for `CC1(C)CCc2cc(-c3ccn(S(=O)(=O)c4ccc(Cl)cc4)n3)ccc2O1`, the growth is 91.3% with HCT-15 colon; 70.9% in the assay with HT29 colon; 92.3% in the assay on SNB-75 CNS; 100% with SNB-19 CNS; 74.2% in the assay on U251 CNS; 56.8% in the assay on PC-3 prostate. Besides, the growth is 47.2% with SK-MEL-5 melanoma, 75% with UACC-62 melanoma, 72.2% in the assay with LOX IMVI melanoma and 94.7% in the assay with SK-MEL-28 melanoma.
With `CC(C)/C=N/NC(N)=S`, the growth was 90.6% in the assay on HCT-15 colon; 62.2% in the assay with HT29 colon; 81.3% in the assay with SNB-75 CNS; 98.3% in the assay on SNB-19 CNS; 80.8% with U251 CNS; 55.1% with PC-3 prostate. Besides, the growth was 97.2% in the assay on SK-MEL-5 melanoma, 97.3% with UACC-62 melanoma, 96% in the assay on LOX IMVI melanoma and 99.2% in the assay on SK-MEL-28 melanoma.
In the case of `O=C(C=P(c1ccccc1)(c1ccccc1)c1ccccc1)c1ccc(Br)cc1`, the growth is 95.2% with HCT-15 colon; 79.1% in the assay on HT29 colon; 90.9% with SNB-75 CNS; 98.6% in the assay with SNB-19 CNS; 97.1% with U251 CNS; 41.7% in the assay with PC-3 prostate. The growth with SK-MEL-5 melanoma is 96.6%; in the assay on UACC-62 melanoma, 67.5%; in the assay on LOX IMVI melanoma, 73.4%; in the assay on SK-MEL-28 melanoma, 109%.
With `O=S(=O)(NC1c2ccccc2Oc2ccccc21)c1ccccc1`, the growth in the assay with HCT-15 colon is 91.8%; with HT29 colon, 92.2%; in the assay with SNB-75 CNS it was 88.4%; with SNB-19 CNS it was 105%; with U251 CNS it was 91.9%; in the assay with PC-3 prostate, 88.2%. Further, the growth with SK-MEL-5 melanoma is 102%; with UACC-62 melanoma it was 97.8%; in the assay on LOX IMVI melanoma it was 87.5%; in the assay with SK-MEL-28 melanoma, 101%.
Turning to `CC(C)C(C)C(N)C(=O)O` (stereo not given), the growth in the assay with HCT-15 colon is 97.6%; with HT29 colon, 107%; in the assay with SNB-75 CNS it was 95.2%; in the assay with SNB-19 CNS, 115%; in the assay with U251 CNS, 103%; with PC-3 prostate, 98.2%. The growth is 102% in the assay on SK-MEL-5 melanoma, 113% with UACC-62 melanoma, 96% in the assay with LOX IMVI melanoma and 108% in the assay on SK-MEL-28 melanoma.
As to `O=C(Nc1cccc([N+](=O)[O-])c1)NN1CCCCCC1`, the growth in the assay with HCT-15 colon was 90.4%; with HT29 colon, 107%; with SNB-75 CNS it was 105%; with SNB-19 CNS, 95.6%; with U251 CNS, 87.2%; in the assay on PC-3 prostate, 83.1%. Moreover, the growth in the assay with SK-MEL-5 melanoma is 96%; in the assay with UACC-62 melanoma, 76.2%; in the assay on LOX IMVI melanoma, 97.2%; in the assay on SK-MEL-28 melanoma, 112%.
Regarding `O=C1/C(=C/c2ccc(O)cc2)Cc2ccc(Cl)cc21`, the growth in the assay with HCT-15 colon is 89.2%; in the assay with HT29 colon, 110%; in the assay with SNB-75 CNS, 73.4%; with SNB-19 CNS, 93.9%; in the assay on U251 CNS, 95.8%; in the assay with PC-3 prostate, 92.6%. Moreover, the growth in the assay on SK-MEL-5 melanoma is 79.3%; in the assay with UACC-62 melanoma it was 77.3%; in the assay with LOX IMVI melanoma it was 84.2%; in the assay with SK-MEL-28 melanoma, 114%.
`C#Cc1ccc(-n2c(/C=C/c3cc(OC)c(OC)c(OC)c3)nc3ncccc3c2=O)cc1`: the growth was 48.6% in the assay with HCT-15 colon; 16% with HT29 colon; 34% in the assay with SNB-75 CNS; 88.9% in the assay with SNB-19 CNS; 79.3% in the assay on U251 CNS; 43.8% with PC-3 prostate. For the same compound, the growth in the assay with SK-MEL-5 melanoma was 9.66% (active); with UACC-62 melanoma, 52.7%; in the assay with LOX IMVI melanoma, 56.9%; in the assay with SK-MEL-28 melanoma, 77.6%.
Consider `COc1ccc2c(c1)/C(=C/c1cc(OC)c(OC)c(OC)c1)C(=O)N2C`, for which the growth is 12.6% with HCT-15 colon; 11.8% in the assay on HT29 colon; -14.6% (active) with SNB-75 CNS; 4.75% (active) in the assay on SNB-19 CNS; 5.64% (active) with U251 CNS; 38.3% in the assay with PC-3 prostate. The growth is -12.7% (active) in the assay with SK-MEL-5 melanoma, 18.9% in the assay on UACC-62 melanoma, 10.8% with LOX IMVI melanoma and 28.8% in the assay on SK-MEL-28 melanoma.
For the compound `O=C(c1ccccc1)C(Sc1ccccc1)c1ccccc1` (stereo not given), the growth in the assay with HCT-15 colon was 60.7%; in the assay with HT29 colon, 45.6%; with SNB-75 CNS, 101%; in the assay with SNB-19 CNS it was 110%; with U251 CNS, 79.4%; in the assay with PC-3 prostate, 73%. For the same compound, the growth with SK-MEL-5 melanoma is 108%; with UACC-62 melanoma, 83.5%; with LOX IMVI melanoma, 74.5%; with SK-MEL-28 melanoma, 94.1%.
Regarding `CCN1CCN(c2ccc(Nc3ncnc4c3nnn4CCc3cc(OC)cc(OC)c3)cc2)CC1`, the growth with HCT-15 colon is 63.6%; with HT29 colon it was 57.9%; in the assay on SNB-75 CNS, 79.8%; in the assay with SNB-19 CNS, 94%; in the assay with U251 CNS it was 77.4%; in the assay on PC-3 prostate, 82.2%. In addition, the growth in the assay on SK-MEL-5 melanoma is 73.5%; in the assay with UACC-62 melanoma it was 93.9%; with LOX IMVI melanoma it was 88.1%; in the assay with SK-MEL-28 melanoma, 101%.
`Cc1cn(C(=O)/C(Cl)=C(/Cl)C(=O)O)c2ccccc12`: the growth with HCT-15 colon is 105%; in the assay on HT29 colon it was 110%; in the assay on SNB-75 CNS it was 73%; in the assay with SNB-19 CNS, 106%; with U251 CNS, 114%; in the assay on PC-3 prostate, 83.6%. Moreover, the growth was 104% in the assay on SK-MEL-5 melanoma, 94% in the assay with UACC-62 melanoma, 93.7% in the assay on LOX IMVI melanoma and 112% with SK-MEL-28 melanoma.
As for `COc1cc(-c2nc3ccccc3[nH]2)ccc1OCc1nnc(-c2ccc(Br)cc2)o1`, the growth with HCT-15 colon was 45.3%; in the assay with HT29 colon, 70.7%; in the assay on SNB-75 CNS, 104%; in the assay on SNB-19 CNS it was 104%; in the assay on U251 CNS, 83.9%; in the assay with PC-3 prostate, 96.2%. The growth is 75% in the assay on SK-MEL-5 melanoma, 92.7% in the assay with UACC-62 melanoma, 92.6% in the assay on LOX IMVI melanoma and 93.2% with SK-MEL-28 melanoma.
Regarding `COc1ccc(C2C=C(c3ccc(Cl)c(Cl)c3)N=C3SC(C)=CN32)cc1` (stereo not given), the growth is 85.5% with HCT-15 colon; 71.1% in the assay on HT29 colon; 89.8% in the assay with SNB-75 CNS; 96.6% in the assay with SNB-19 CNS; 84.2% in the assay with U251 CNS; 90.5% in the assay on PC-3 prostate. Also, the growth is 93.6% in the assay on SK-MEL-5 melanoma, 92.1% with UACC-62 melanoma, 83.4% with LOX IMVI melanoma and 104% in the assay on SK-MEL-28 melanoma.

The values are drawn from PubChem BioAssay (NCI).
